PubChem BioAssay AID602449 (Sanford-Burnham Center for Chemical Genomics, 2012)
The whole screen tested about 360,000 compounds, of which about 5,000 (1.4%) were called active. For the sample, actives were picked, then their nearest neighbours and some compounds at random. A number with no mark means an inactive call.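 The calls were made as follows: active = inhibition of 50% or more, scaled per plate between neutral and stimulator controls; inactive = the rest.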

Test: blockers of Ca2+-induced mitochondrial swelling – biochemical, isolated mouse mitochondria, absorbance, primary screen (AID 602449);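 also: 0% = DMSO wells given calcium and 100% = 1 mM EGTA wells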
Conditions: 30 min, at 10 µM, hits give high values
With `Cc1ccc(C)c(OCCC(=O)OCC(=O)N2CCN(c3ccccc3)CC2)c1` the inhibition was -0.6%. In the case of `CCCCCc1c(-c2cccc(Br)c2)ncn1CCc1ccccc1OC`, the inhibition is reported as 1.3%. `Cc1nc(-c2nnc(SCC(=O)Nc3cc(C(F)(F)F)cc(C(F)(F)F)c3)n2C)cs1` showed an inhibition of 4.6%. Compound `CC(=O)N/N=C(\C)c1ccc(Br)cc1Br` has an inhibition of -4.6%. With `O=C(NCCNc1ccc([N+](=O)[O-])cc1)c1cccc2c(Br)cccc12` the inhibition was 77.6% (active). For `C=CCNC(=O)CCCC(=O)NCC=C`, the inhibition was 1.2%. In the case of `O=C(NNC(=S)NC(=O)c1cn(-c2ccccc2)nc1-c1ccccc1)c1ccncc1`, the inhibition is reported as 2.2%. In the case of `CCN(CC(=O)NCCCN1CCOCC1)S(=O)(=O)c1cc(Cl)ccc1Cl`, the inhibition is reported as -1.1%. In the case of `COc1ccc(C(O)c2nc(-c3ccc4c(c3)OCO4)cs2)cc1` (centres undefined), the inhibition is reported as 2.5%. For `Cc1cc(C)c(NC(=O)C[N+](C)(C)CC(O)COc2cccc3ccccc23)c(C)c1` (centres undefined), the inhibition was 80.5% (active). For `COc1cc(C(=O)Nc2cc(C(F)(F)F)ccc2-n2cncn2)cc(OC)c1OC`, the inhibition was -0.1%. For `O=[N+]([O-])c1ccc(NS(=O)(=O)c2ccccc2)c(Cl)c1`, the inhibition was 86.7% (active). In the case of `Fc1cc(Br)ccc1NC(=S)Nc1cccnc1`, the inhibition is reported as 12.7%. With `Cc1ccc(C(CNC(=O)Nc2ccccc2)N2CCN(C)CC2)cc1` (centres undefined) the inhibition was 2%. `O=C(Cn1nnc2ccccc2c1=O)NCc1ccc(Cl)cc1` gave an inhibition of -0.4%. For `O=C(NCCCn1ccnc1)C(=O)c1cn(CC(=O)N2CCCCCC2)c2ccccc12`, the inhibition was 0%. In the case of `O=C(NCCCN1CCN(c2ccc(F)cc2)CC1)Nc1ccc([N+](=O)[O-])cc1`, the inhibition is reported as 90.9% (active). With `S=C(Nc1ccccc1)Nc1ccc2ccccc2c1` the inhibition was 67.5% (active). In the case of `COc1ccc(-n2c(C)cc(C(=O)COC(=O)c3cc(OC)c(OC)cc3NC(=O)c3cccs3)c2C)cc1`, the inhibition is reported as 3.8%. With `O=C(O)Cc1ccc(NC(=O)Nc2cccc3ccccc23)cc1` the inhibition was 0.9%. In the case of `CC(=O)Nc1ccc(CC#N)cc1`, the inhibition is reported as 2.1%. `CC(C)=C1SC(N2CCN(c3ccc(C)c(Cl)c3)CC2)=NC1=O` gave an inhibition of 2.6%. For `Cc1oc2c(F)c(F)c(F)c(F)c2c1S(=O)(=O)Nc1cccc(C(F)(F)F)c1`, the inhibition was 83.3% (active). With `Cc1nnc(SCC(=O)N2CCOCC2)[nH]c1=O` the inhibition was 26.4%. Work on `CCc1nnc(NS(=O)(=O)c2ccc(NC(=O)c3cccc(OC(F)(F)C(F)F)c3)cc2)s1` yielded an inhibition of 2.9%. For `COc1cccc(C(C(=O)NC2CCCC2)N(C(=O)c2ccco2)c2cccc(C(C)=O)c2)c1OC` (centres undefined), the inhibition was -2.4%. `Cc1ccc(N(Cc2ccccc2O)C(=O)c2ccccc2F)cc1` gave an inhibition of 0.4%. With `CCc1nc2c(OCc3ccc(F)c(F)c3)cccn2c1N(C)C(=O)c1ccco1` the inhibition was -2.8%. For `CC1CCCCC12NC(=O)N(CC(=O)OCC(=O)NCc1ccc(F)cc1)C2=O` (centres undefined), the inhibition was -0.2%. `CC(C)NS(=O)(=O)c1ccc(NC(=O)C2CCCCC2)cc1` gave an inhibition of -1.2%. For `COc1ccc(C(=O)O)cc1S(=O)(=O)NC1CCN(Cc2ccccc2)CC1`, the inhibition was -1%. In the case of `COc1ccc(CNc2ncnc3ccccc23)cc1`, the inhibition is reported as 70.5% (active). With `O=C(Nc1ccc(Cl)cc1)Nc1nnc(/C=C/c2ccccc2)s1` the inhibition was 89.9% (active). With `CCOC(=O)N1CCN(C(=O)c2ccc3c(c2)N(Cc2ccc(C)cc2)CCS3)CC1` the inhibition was 89% (active). With `O=[N+]([O-])c1cc(Br)c(O)c(/C=N/Nc2nc3ccccc3s2)c1` the inhibition was 82.3% (active). `CC(C)(C)c1ccc(S(=O)(=O)N2CCN(C(=O)c3ccc4c(c3)C(=O)N(Cc3ccncc3)C4=O)CC2)cc1` gave an inhibition of 32.6%. Work on `COc1ccc(-c2noc(CCC(=O)N3CCN(c4cccc(C)c4)CC3)n2)cc1` yielded an inhibition of 0.4%. In the case of `CCN(CC)S(=O)(=O)c1ccc(N(C)Cc2ccc(C(F)(F)F)cc2)nc1`, the inhibition is reported as 94% (active). `COc1cc(C(=O)NCC(=O)N2CC=C(c3ccccc3)CC2)cc(OC)c1OC` showed an inhibition of 0%. `CCCCN(C)C(=O)C1CCN(Cc2ccccn2)CC1` showed an inhibition of -1%. In the case of `Cc1ccc(-c2ccc(=O)n(Cc3ccc(F)cc3Cl)n2)cc1`, the inhibition is reported as 0%. Compound `C/C(=N\Nc1ccc(S(N)(=O)=O)cc1[N+](=O)[O-])c1cccs1` has an inhibition of 2.3%. Work on `O=C(CSc1n[nH]c(-c2cccnc2)n1)Nc1ccc(Cl)cc1` yielded an inhibition of 1.2%. In the case of `C=CCC1(CC=C)CCCN1C(=O)c1cc(COc2ccc(-n3cncn3)cc2)on1`, the inhibition is reported as 105% (active). Compound `CC1CCCCC12NC(=O)N(CC(=O)OCc1c(F)cccc1Cl)C2=O` (centres undefined) has an inhibition of 1.5%. With `Cc1ccc(-c2nc3c(Cl)cc(C(F)(F)F)cn3c2Cc2cccc(Cl)c2)cc1` the inhibition was 4.1%. In the case of `O=C(Nc1cc(S(=O)(=O)N2CCOCC2)ccc1Cl)c1cc(=O)c2ccccc2o1`, the inhibition is reported as -1.5%. For `COC(=O)c1ccc(OCC(O)CN(CCO)CC(O)Cn2ccc3ccccc32)cc1` (centres undefined), the inhibition was 0%. In the case of `CC12CN(NC(=O)c3ccc(Cl)cc3)C3(C#N)CC1CCC23C` (centres undefined), the inhibition is reported as 8.6%. In the case of `CCc1cc2c(N3CCN(c4nnc(CC)s4)CC3)ncnc2s1`, the inhibition is reported as 58.3% (active). `COc1ccc(OCC(O)CNC(=O)Nc2ccc(Cl)cc2)cc1` (centres undefined) gave an inhibition of 6.8%. With `COc1ccccc1OCCNc1cc(N2CCOCC2)ccc1[N+](=O)[O-]` the inhibition was 2.8%. For `c1csc(-c2nnc(COc3ncnc4sccc34)o2)c1`, the inhibition was 1.9%. Compound `CN1CCN(CCNC(=O)Nc2ccccc2[N+](=O)[O-])CC1` has an inhibition of -0.3%. For `O=C(NC1CCCC1)C1c2ccccc2OCC(=O)N1CC(F)(F)F` (centres undefined), the inhibition was -0.2%. `O=S(=O)(Nc1ccc(Oc2ncccn2)c(Cl)c1)c1ccc(F)cc1` showed an inhibition of -1.6%. Work on `CCNC(=O)c1sccc1-n1cccc1` yielded an inhibition of -0.7%. With `CCCCc1nc(NCCN)c(C#N)c2c1CSC(C)(C)C2` the inhibition was 108% (active). `CCn1cc(CN2CCC(C(=O)Nc3cccc(-c4cccc(Cl)c4)c3)CC2)c(C)n1` gave an inhibition of 0.6%. For `Cc1noc(C)c1S(=O)(=O)Nc1cc(C(F)(F)F)ccc1N1CCOCC1`, the inhibition was 4.6%. In the case of `Cc1ccc(S(=O)(=O)Nc2ccc3ncccc3c2)cc1`, the inhibition is reported as 85% (active). In the case of `Fc1ccc2nc(Nc3nc4c(s3)CCCC4)sc2c1`, the inhibition is reported as 5.3%. Work on `CCc1cc(=O)oc2cc(C)cc(OC(C)C(=O)O)c12` (centres undefined) yielded an inhibition of 1.3%. With `O=C(NC1CCN(Cc2ccccc2)CC1)c1cc(Br)c(Br)[nH]1` the inhibition was 66.2% (active). In the case of `O=C(Nc1nnc(S(=O)(=O)N2CCCCCC2)s1)c1cccc(Br)c1`, the inhibition is reported as 79.7% (active). Work on `O=C(O)c1cc(S(=O)(=O)NC2CCCc3ccccc32)ccc1O` (centres undefined) yielded an inhibition of 0.3%. Work on `COc1cc(CCC(=O)Nc2ccncc2Cl)cc(OC)c1OC` yielded an inhibition of 0.5%. Compound `CC(=O)c1c(C)[nH]c(C(=O)CN2C(=O)NC(C)(C)C2=O)c1C` has an inhibition of -0.1%. `CC(=O)Nc1ccc(NS(=O)(=O)c2cc(C)sc2C)cc1` showed an inhibition of 0.5%. With `CCN(CC)CCCN1C(=O)C(=O)/C(=C(/O)c2c(C)nc3ccccn23)C1c1ccc(C)o1` (centres undefined) the inhibition was 1.3%. `O=C(NCc1ccncc1)C1CCCN(S(=O)(=O)c2ccc(Br)cc2)C1` (centres undefined) gave an inhibition of -0.9%. `CN(C)c1nc2n(c(=O)n1)CCO2` showed an inhibition of -0.8%. In the case of `Cc1ccc(S(=O)(=O)N(Cc2ccccc2)c2ccccn2)cc1[N+](=O)[O-]`, the inhibition is reported as 0.2%. For `COc1cccc(-c2cnc3c(NC(C)=O)cc(-c4cc(F)ccc4OC)cn23)c1`, the inhibition was -0.3%. With `c1ccc(-c2cc3c(NCC4COc5ccccc5O4)ncnc3s2)cc1` (centres undefined) the inhibition was 91.4% (active). `C[C@H](NC(=O)NCCc1ccccc1)C(=O)O` showed an inhibition of -2.9%. `O=C(CCCN1C(=O)C2C3C=CC(C3)C2C1=O)N1CCN(c2ccccc2)CC1` (centres undefined) gave an inhibition of -1.6%. In the case of `COC(=O)[C@@]1(Cc2ccc(F)cc2)[C@H]2c3cc(C(=O)N(C)C)n(CCc4c[nH]c5ccc(OC)cc45)c3C[C@H]2CN1C(=O)c1ccccc1`, the inhibition is reported as -3.6%. Work on `CC(C)c1ccc(CC(=O)N2CCC2(C)C(=O)NS(=O)(=O)c2ccc(C(C)(C)C)cc2)cc1` (centres undefined) yielded an inhibition of 1.8%. For `N#Cc1ccc(C(=O)Nc2nc(-c3cccs3)c(C(=O)C(F)(F)F)s2)cc1`, the inhibition was 87.5% (active). For `O=C(NCCCc1ccccc1)C1CCC(CNc2c(N3CCCCC3)c(=O)c2=O)CC1` (centres undefined), the inhibition was 0.1%. `C/C(=N\Nc1nc2ccccc2[nH]1)c1cccs1` gave an inhibition of 1.1%. With `Cc1ccc(NC(=O)Nc2cc(-c3ccccc3)nn2C)cc1Cl` the inhibition was 83.1% (active). `C#CCCCc1nc2ccccc2c(=O)n1N` showed an inhibition of 5.8%. Compound `Cc1ccc(-c2csc(NC(=O)C3=COCCO3)n2)cc1C` has an inhibition of 4.6%. `Cc1cc(Cl)ccc1NC(=S)NCCCN1CCCC1=O` showed an inhibition of 0.5%. With `Cc1cc(C(=O)CSc2nc(N)cc(=O)[nH]2)c(C)n1-c1cccc(F)c1` the inhibition was 63.2% (active). In the case of `Cc1c(C)n2c(SCC(=O)NC3CCCC3)nnc2[nH]c1=O`, the inhibition is reported as -1.2%. With `Cc1cc(N2CCCC2)ccc1NC(=O)COc1ccc(Cl)cc1` the inhibition was -0.2%. `CCOC(=O)Cc1csc(SCC(=O)NC(C)C23CC4CC(CC(C4)C2)C3)n1` (centres undefined) gave an inhibition of -0.5%. `Cc1nc(-c2ccc(F)cc2)c(CC(=O)Nc2cc(S(=O)(=O)N3CCCCC3)ccc2C)s1` gave an inhibition of -0.4%. Compound `COc1cc(C2C(N3C(=O)c4ccccc4C3=O)C(=O)N2c2ccc(C)c(C)c2)cc(OC)c1OC` (centres undefined) has an inhibition of 3%. `O=C(NNC(=O)c1ccc(-c2ccccc2)cc1)Nc1ccccc1` gave an inhibition of 2.8%. With `CCc1nccn1S(=O)(=O)c1cccc([N+](=O)[O-])c1` the inhibition was 0.1%.
